These results are taken from PubChem BioAssay (EPA / NIEHS).

As a reminder, the AC50 is the concentration giving half of the maximal activity seen.

Read-out in test [1]: Macrophage colony-stimulating factor (MCSF), CSF1 (gene 1435)
Nature of the test: BSK_hDFCGF_MCSF: BioMAP Diversity Plus: hDFCGF Assay for Macrophage colony-stimulating factor (MCSF) Biomarker Activity (AID 2283060). The following applies: primary human foreskin fibroblasts; actives raise or lower the signal. Summed up:
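fibroblasts (human foreskin, primary), 24 h post-dose; M-CSF by ELISA; bidirectional fit, DMSO = baseline.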

A short description of test [2]: BSK_hDFCGF_SRB: Viability Assessment in the BioMAP Diversity Plus: hDFCGF Assay (AID 2283061).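 Note: cells exposed to compound for 24 h before the read.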 The following applies: primary human foreskin fibroblasts. Summed up:
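SRB-based viability read on primary human skin fibroblasts at 24 h: TCA fixation, 0.1% dye, 560 nm. Gain or loss of signal is fitted against the DMSO negative control.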

Read-out in test [3]: TIMP metallopeptidase inhibitor 1 (TIMP1), TIMP1 (gene 7076)
Nature of the test: BSK_hDFCGF_TIMP1: BioMAP Diversity Plus: hDFCGF Assay for TIMP metallopeptidase inhibitor 1 (TIMP1) Biomarker Activity (AID 2283062). The following applies: primary human foreskin fibroblasts; actives raise or lower the signal. Summed up:
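Bidirectional curve fitting against DMSO baseline yielded this endpoint, based on ELISA detection of TIMP-1 in primary human foreskin fibroblasts exposed to compound for 24 h.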

Read-out in test [4]: Monokine induced gamma interferon (MIG), CXCL9 (gene 4283)
Nature of the test: BSK_hDFCGF_MIG: BioMAP Diversity Plus: hDFCGF Assay for Monokine induced gamma interferon (MIG) Biomarker Activity (AID 2283063). The following applies: primary human foreskin fibroblasts; actives raise or lower the signal. Summed up: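 Endpoint derived by bidirectional fitting relative to DMSO; MIG quantified via ELISA in primary human foreskin fibroblasts harvested 24 h after dosing.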

Read-out in test [5]: Matrix Metallopeptidase 1 (MMP1), MMP1 (gene 4312)
Nature of the test: BSK_hDFCGF_MMP1: BioMAP Diversity Plus: hDFCGF Assay for Matrix Metallopeptidase 1 (MMP1) Biomarker Activity (AID 2283064). The following applies: primary human foreskin fibroblasts; actives raise or lower the signal. Summed up:
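MMP1 levels quantified by ELISA 24 h after dosing human dermal fibroblast cultures, with parallel SRB total-protein staining for overt cytotoxicity. Data fitted in both directions against DMSO baseline.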

Read-out in test [6]: Vascular cell adhesion molecule 1 (VCAM1), VCAM1 (gene 7412)
In words: BSK_hDFCGF_VCAM1: BioMAP Diversity Plus: hDFCGF Assay for Vascular cell adhesion molecule 1 (VCAM1) Biomarker Activity (AID 2283065).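 For AC50: VCAM-1 protein level quantified by ELISA after 24 h chemical exposure.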 The following applies: primary human foreskin fibroblasts; actives raise or lower the signal. Summed up: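 Measured after 24 h chemical treatment of primary human skin fibroblasts, VCAM-1 was detected by ELISA and concentration-response analysed in both directions versus DMSO vehicle.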

Read-out in test [7]: Plasminogen activator inhibitor-1 (PAI1), SERPINE1 (gene 5054)
Nature of the test: BSK_hDFCGF_PAI1: BioMAP Diversity Plus: hDFCGF Assay for Plasminogen activator inhibitor-1 (PAI1) Biomarker Activity (AID 2283066). The following applies: primary human foreskin fibroblasts; actives raise or lower the signal. Summed up: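 PAI-1 levels in human dermal foreskin fibroblasts were quantified by ELISA 24 h after dosing, with gain or loss analysed against DMSO. Overt cytotoxicity was checked by sulforhodamine B total-protein staining in parallel cultures.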

Read-out in test [8]: Interferon-gamma inducible Protein 10 (IP10), CXCL10 (gene 3627)
In words: BSK_KF3CT_IP10: BioMAP Diversity Plus: KF3CT Assay for Interferon-gamma inducible Protein 10 (IP10) Biomarker Activity (AID 2283068). The following applies: primary human keratinocytes with fibroblasts; actives raise or lower the signal. Summed up:
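ELISA read-out of IP-10 after 24 h chemical dosing of human skin primary co-culture (keratinocytes, foreskin fibroblasts). Gain or loss of signal relative to DMSO, bidirectional curve fit.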

The nature of test [9]: BSK_KF3CT_SRB: Viability Assessment in the BioMAP Diversity Plus: KF3CT Assay (AID 2283069).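 Note: read 24 h after compound addition.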 The following applies: primary human keratinocytes with fibroblasts. Summed up:
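Cytotoxicity was gauged by SRB staining (0.1% SRB, 10% TCA fixation, 560 nm) of parallel cultures at 24 h. The cells were primary human skin keratinocytes co-cultured with fibroblasts, and activity was fitted in both directions against DMSO.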

Read-out in test [10]: Interleukin-1 alpha (IL1a), IL1A (gene 3552)
Nature of the test: BSK_KF3CT_IL1a: BioMAP Diversity Plus: KF3CT Assay for Interleukin-1 alpha (IL1a) Biomarker Activity (AID 2283070). The following applies: primary human keratinocytes with fibroblasts; actives raise or lower the signal. Summed up:
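IL-1a was detected by ELISA 24 h after chemical treatment of a co-culture of human skin keratinocytes and foreskin fibroblasts. Gain or loss of signal was fitted against the DMSO baseline.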

Read-out in test [11]: TIMP metallopeptidase inhibitor 2 (TIMP2), TIMP2 (gene 7077)
In words: BSK_KF3CT_TIMP2: BioMAP Diversity Plus: KF3CT Assay for TIMP metallopeptidase inhibitor 2 (TIMP2) Biomarker Activity (AID 2283071). The following applies: primary human keratinocytes with fibroblasts; actives raise or lower the signal. Summed up: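 TIMP-2 measured by ELISA at 24 h in human keratinocyte/fibroblast primary co-cultures exposed to chemicals. Both increases and decreases were fitted against DMSO. Parallel cultures were stained with SRB for total protein as an overt-cytotoxicity check.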

Read-out in test [12]: Transforming growth factor beta 1 (TGFb1), TGFB1 (gene 7040)
Nature of the test: BSK_KF3CT_TGFb1: BioMAP Diversity Plus: KF3CT Assay for Transforming growth factor beta 1 (TGFb1) Biomarker Activity (AID 2283072). The following applies: primary human keratinocytes with fibroblasts; actives raise or lower the signal. Summed up:
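ELISA quantifies TGF-b1 at 24 h post-dose in a primary human skin co-culture of keratinocytes and fibroblasts, with gain or loss judged against DMSO. Parallel SRB total-protein staining flags overt cytotoxicity.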

Read-out in test [13]: C-C motif chemokine 2 (Homo sapiens) (UniProt P13500)
In words: BSK_KF3CT_MCP1: BioMAP Diversity Plus: KF3CT Assay for Monocyte Chemoattractant Protein 1 (MCP1/CCL2) Biomarker Activity (AID 2283073). The following applies: primary human keratinocytes with fibroblasts; actives raise or lower the signal. Summed up:
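Biomarker MCP-1 is measured by ELISA in primary human keratinocytes co-cultured with foreskin fibroblasts, 24 h after chemical treatment; DMSO serves as the negative control and activity baseline.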

Read-out in test [14]: Matrix Metallopeptidase 9 (MMP9), MMP9 (gene 4318)
In words: BSK_KF3CT_MMP9: BioMAP Diversity Plus: KF3CT Assay for Matrix Metallopeptidase 9 (MMP9) Biomarker Activity (AID 2283074). The following applies: primary human keratinocytes with fibroblasts; actives raise or lower the signal. Summed up:
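MMP-9 quantified by ELISA after 24 h chemical treatment of primary human skin keratinocyte/fibroblast co-cultures; gain or loss fitted against DMSO, with parallel SRB staining (0.1% SRB, 560 nm) for overt cytotoxicity.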

Read-out in another test: CD40, CD40 (gene 958)
In words: BSK_LPS_CD40: BioMAP Diversity Plus: LPS Assay for CD40 Biomarker Activity (AID 2283076). The following applies: primary human HUVEC with PBMC; actives raise or lower the signal. Summed up:
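Using a multiplexed primary human co-culture (umbilical vein endothelium plus PBMC), CD40 was read by ELISA 24 h after dosing, with cytotoxicity tracked by sulforhodamine B staining of parallel cultures and activity fitted bidirectionally versus DMSO.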

Read-out in test [15]: E-selectin (Homo sapiens) (UniProt P16581)
In words: BSK_LPS_Eselectin: BioMAP Diversity Plus: LPS Assay for Eselectin Biomarker Activity (AID 2283077). The following applies: primary human HUVEC with PBMC; actives raise or lower the signal. Summed up:
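Dose chemical onto LPS-driven HUVEC/PBMC co-culture; after 24 h, run ELISA for E-selectin; fit up- and down-going responses relative to DMSO control.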

Read-out in test [16]: Interleukin-8 (IL8), CXCL8 (gene 3576)
Nature of the test: BSK_LPS_IL8: BioMAP Diversity Plus: LPS Assay for Interleukin-8 (IL8) Biomarker Activity (AID 2283078). The following applies: primary human HUVEC with PBMC; actives raise or lower the signal. Summed up: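 In this LPS system, chemical-treated human umbilical vein endothelium/PBMC co-cultures were harvested at 24 h for IL-8 ELISA.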

Test [17] can be described thus: BSK_LPS_SRB: Viability Assessment in the BioMAP Diversity Plus: LPS Assay (AID 2283079).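 Note: total protein by sulforhodamine B absorbance as a cytotoxicity measure; measured one day after compound addition; fitted in both directions against DMSO so loss or gain of signal counts.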 The following applies: primary human HUVEC with PBMC. Summed up:
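Cytotoxicity endpoint in human endothelial–PBMC co-culture: 24 h exposure, then SRB (0.1%) staining, 560 nm read.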

Read-out in test [18]: Intercellular Adhesion Molecule 1 (ICAM1), ICAM1 (gene 3383)
In words: BSK_KF3CT_ICAM1: BioMAP Diversity Plus: KF3CT Assay for Intercellular Adhesion Molecule 1 (ICAM1) Biomarker Activity (AID 2283067). The following applies: primary human keratinocytes with fibroblasts; actives raise or lower the signal. Summed up: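 Bidirectional curve fitting against a DMSO baseline was applied to ICAM-1 ELISA signal from primary human skin co-cultures harvested 24 h after treatment, with SRB staining of parallel wells for overt cytotoxicity.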

Active and inactive are the calls of the source. Rule for the calls: active = hit-call score of the fitted dose curve at least 0.9, where 1 is the maximum; inactive = score below 0.9.

E-selectin (Homo sapiens), sequence (P16581 whole entry, looked up): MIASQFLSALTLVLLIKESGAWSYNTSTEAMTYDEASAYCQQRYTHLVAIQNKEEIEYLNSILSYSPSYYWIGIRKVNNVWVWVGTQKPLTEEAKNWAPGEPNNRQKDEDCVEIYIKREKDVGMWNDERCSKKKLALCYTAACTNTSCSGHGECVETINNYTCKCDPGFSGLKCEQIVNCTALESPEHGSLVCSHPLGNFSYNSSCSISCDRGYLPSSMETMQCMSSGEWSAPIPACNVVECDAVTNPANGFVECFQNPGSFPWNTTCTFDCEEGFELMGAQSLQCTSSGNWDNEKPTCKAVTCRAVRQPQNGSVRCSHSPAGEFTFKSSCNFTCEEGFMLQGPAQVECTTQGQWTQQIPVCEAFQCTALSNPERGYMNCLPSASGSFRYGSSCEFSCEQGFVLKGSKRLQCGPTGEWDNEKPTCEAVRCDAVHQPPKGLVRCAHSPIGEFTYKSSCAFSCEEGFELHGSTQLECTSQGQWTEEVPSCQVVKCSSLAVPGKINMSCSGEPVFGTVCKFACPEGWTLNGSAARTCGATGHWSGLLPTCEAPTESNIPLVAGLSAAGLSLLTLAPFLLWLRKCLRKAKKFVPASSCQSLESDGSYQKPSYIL

As for `CCN(CC)c1ccc2c(C)cc(=O)oc2c1`, the outcome in [1], in [2], in [3], in test [4], in [5] and in test [7] was inactive. Besides, the outcome in test [8], in test [9], in test [10], in test [11], in test [12] and in test [13] was inactive. Besides, the outcome in [14] is “inactive”; in the test with CD40, CD40 (gene 958), “inactive”; in test [15], “inactive”; in test [16] it was “inactive”; in test [17], “inactive”. Further, the AC50 in [6] was 30.5 µM (active).

Consider `CS(C)(=O)=O`, for which the result in test [1], in test [2], in test [3], in test [4], in test [5] and in test [6] was inactive. Moreover, the result in test [7], in test [8], in test [9], in test [10], in test [11] and in test [12] was inactive. Moreover, the outcome in test [13] is “inactive”; in test [14], “inactive”; with CD40, CD40 (gene 958), “inactive”; in test [15], “inactive”; in [16] it was “inactive”; in test [17] it was “inactive”.

For the molecule `CC(C)(C)C(=O)CC(=O)C(F)(F)C(F)(F)C(F)(F)F`, the result in [1], in test [2], in [3], in test [4], in test [5] and in test [6] was inactive. Besides, the result in test [7], in test [8], in [9], in test [10], in test [11] and in test [13] was inactive. Besides, the outcome in test [14] was “inactive”; with CD40, CD40 (gene 958), “inactive”; in test [15], “inactive”; in test [16], “inactive”; in [17], “inactive”.

As for `O=C(O)C(F)(F)C(F)(F)C(F)(F)C(F)(F)F`, the outcome in test [1], in [2], in test [3], in test [4], in test [5] and in test [6] was inactive. For the same molecule, the result in [7], in test [8], in [9], in [10], in test [11] and in [13] was inactive. For the same molecule, the outcome in test [14] is “inactive”; in the test with CD40, CD40 (gene 958), “inactive”; in [15], “inactive”; in test [16] it was “inactive”; in [17], “inactive”.

Take `FC(F)(F)C(F)(F)C(F)(F)N(C(F)(F)C(F)(F)C(F)(F)F)C(F)(F)C(F)(F)C(F)(F)F`: the outcome in [1], in test [2], in test [3], in [4], in [5] and in test [6] was inactive. Besides, the outcome in [7], in test [18], in test [8], in [9], in test [10] and in [11] was inactive. Besides, the outcome in [13] was “inactive”; in test [14], “inactive”; in the test with CD40, CD40 (gene 958), “inactive”; in [15], “inactive”; in test [16] it was “inactive”; in test [17] it was “inactive”.
